Assay outcomes deposited in PubChem by National Center for Advancing Translational Sciences (NCATS).
Sampled rows, rich in hits. Any-hit rate of the full collection: about 15%.
VP16 counter: counter-screen for ROR gamma inhibitors: Gal4-VP16 reporter | 310,000 tested, 3.5% active | Potency, µM (highest dose often 53.6 µM), for the others: top-dose activity, negative = inhibition, hits mostly inhibitors | Drosophila S2 Gal4-VP16 UAS-luciferase, luminescence, 20 h | AID 2546;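 note: Gal4-VP16 expression switched on by copper sulfate through the metallothionein promoter; nearly all actives have a fitted effect of over 50% in size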
ELG1 DNA repair: ELG1-dependent DNA repair inhibition; HEK293T ELG1-luciferase reporter, luminescence, 16 h; DNA damage induced by 5-fluorouridine; Potency, µM (series often up to 46.1 µM), for inactives: top-dose activity change, negative = inhibition, actives largely listed as inhibitors; 330,000 tested, 2.3% active; note: nearly all actives have a fitted effect of over 55% in size
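Quantitative HTS, concentration-response format. 2,000 cells/well co-treated with 5-fluorouridine and compound, 16 hr in 5% CO2 at 37 °C; ONE-Glo luminescence read after 30 min.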
TDP1 cell noCPT: qHTS for Inhibitors of human tyrosyl-DNA phosphodiesterase 1 (TDP1): qHTS in cells in absence of CPT; AID 686978, 2013; DT40 Tdp1-/- hTDP1 cells, no CPT, ATP luminescence, 48 h; Potency, µM (top dose mostly 46.2 µM), inactives show top-dose activity change, negative = growth inhibition, hits mostly inhibitors; 420,000 tested, 15% active; note: nearly all actives have a fitted effect of over 55% in size
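Compound effects on proliferation are scored in DT40 Tdp1-/-;hTDP1 cells in the absence of CPT. ATP levels (CellTiter-Glo luminescence) are recorded after a ≥48 hr, 37 °C incubation.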
TDP1 cell CPT: growth inhibition of DT40 Tdp1-/-;hTDP1 cells with camptothecin (screen for TDP1 inhibitors); chicken DT40 Tdp1-/-;hTDP1 cells + 20 nM CPT, ATP luminescence, 48 h; Potency, µM (doses to about 46.2 µM), for the others: top-dose activity change, negative = growth inhibition, hits mostly inhibitors; 420,000 tested, 12% active; AID 686979; note: nearly all actives have a fitted effect of over 55% in size
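Cell growth measured by CellTiter-Glo luminescence after a minimum 48 h, 37 C compound exposure with 20 nM CPT in Tdp1-knockout DT40 cells stably expressing hTDP1, seeded 400/well; qHTS titration format.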
12-LOX inh: inhibitors of human 12S-lipoxygenase ALOX12; purified 12hLO, xylenol orange hydroperoxide absorbance; Potency, µM (highest dose often 108 µM), for the others: at the highest dose activity change, negative = inhibition, most hits filed as inhibitors; 580,000 tested, 1.1% active
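Purified human 12hLO (150 nM final) in 25 mM Hepes, 0.01% Triton X-100, pH 7.0 was preincubated 15 min at room temperature with compound. Then 40 uM arachidonic acid was added, 30 min. Hydroperoxide was read by Fe-XO absorbance ratio 573/405 nm.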
RORgamma inh: blocks mouse ROR gamma transcriptional activity; P51450; Drosophila S2 Gal4-RORgamma UAS-luciferase reporter, 20 h; Potency, µM (highest dose often 53.6 µM), for the others: top-dose activity change, negative = inhibition, usual class: inhibitors; 310,000 tested, 5.4% active; AID 2551; note: nearly all actives have a fitted effect of over 60% in size
Target sequence (P51450 whole entry, looked up, the tested form may be a part): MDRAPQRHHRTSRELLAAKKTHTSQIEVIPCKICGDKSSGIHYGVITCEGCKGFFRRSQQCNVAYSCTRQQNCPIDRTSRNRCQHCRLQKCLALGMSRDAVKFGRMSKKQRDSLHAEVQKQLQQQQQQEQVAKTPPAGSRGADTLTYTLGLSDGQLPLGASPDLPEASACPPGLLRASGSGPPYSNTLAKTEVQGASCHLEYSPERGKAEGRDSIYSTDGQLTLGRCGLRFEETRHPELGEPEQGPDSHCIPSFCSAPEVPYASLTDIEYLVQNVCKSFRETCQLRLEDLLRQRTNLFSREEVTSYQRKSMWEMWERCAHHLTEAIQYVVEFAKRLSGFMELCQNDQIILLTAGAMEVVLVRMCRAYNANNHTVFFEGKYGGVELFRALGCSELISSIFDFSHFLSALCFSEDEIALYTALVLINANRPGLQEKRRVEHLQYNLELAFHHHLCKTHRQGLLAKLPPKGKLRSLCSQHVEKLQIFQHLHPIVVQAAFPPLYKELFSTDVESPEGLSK
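Drosophila Schneider cells stably carrying a metallothionein-driven Gal4 DBD–ROR gamma fusion and a UAS-Photinus luciferase reporter were exposed to compound for 1 hr, then induced with copper sulfate (700 uM final) for 20 hr at ambient temperature before luminescence reading.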
* hit, by the source's call; ? = inconclusive; . = not tested or not shown; [ ] = dose if it differs, or a comment. Calls come from the whole dose curve; as a rule, active = well fitted curve in the direction sought with a large enough effect; inconclusive = small, poorly fitted or top-dose-only effect, or another doubt; inactive = no such curve, though single readings can be large; an effect the other way counts as inactive or inconclusive. % is set by controls: 0 for no effect and ±100 for the full control effect; potency is the fitted concentration of half-maximal effect.

SMILES | VP16 counter | ELG1 DNA repair | TDP1 cell noCPT | TDP1 cell CPT | 12-LOX inh | RORgamma inh
COc1ccc2nc(C)c(C(=O)Nc3cc(C)ccn3)cc2c1 | . | . | . | . | -17% | .
O=C(NC(=O)c1c(F)cccc1F)Nc1cccc(Oc2ncc(Cl)cn2)c1 | . | . | 5.8µM* | ? | -1% | .
CCN(CC)C(=O)[C@H]1C[C@H](CC(=O)NC(C)(C)C)C(=O)N2CCc3c([nH]c4cc(-c5ccco5)ccc34)[C@]12C | . | -28% | 18µM* | 23µM* | ? | .
Cc1ccc(NC(=O)C(Nc2cccc(C)c2)c2ccccc2)cc1 (configuration not stated) | -7% | 5% | 18µM* | ? | -21% | -3%[10 µM]
COc1ccc(OC)c(NC(=O)Nc2c(C)n(C)n(-c3ccccc3)c2=O)c1 | . | . | -10% | -11% | -4% | .
O=C(Nc1ccccn1)c1onc2c1CCCC2 | 8.9µM* | ? | -21% | -16% | 2% | 6.3µM*
COc1ccc(CCNC(=O)c2ccc3c(c2)N(Cc2ccc(Cl)cc2)CCS3)c(OC)c1 | . | . | . | . | -21% | .
COc1cncc(NC(=O)C2=NO[C@@H]3CN(Cc4ccc(O)c(Cl)c4)C[C@H]23)c1 | . | . | . | . | -2%[176 µM] | .
O=C(NC1=NCCS1)C1COc2ccccc2O1 (configuration not stated) | 4.5µM* | ? | -10% | -26% | 0% | 6.3µM*
Cc1nc(-c2c3n(c(=O)n(CC(=O)Nc4ccc(C)c(C)c4)c2=O)CCCCC3)no1 | . | . | . | . | 31% | .
Cc1cccc(C#CC2=CC(=O)CC(C)(C)C2)c1 | . | . | 10µM* | 16µM* | 21% | .
O=S(=O)(c1ccc(NC(=S)N/N=C/c2ccc(Oc3ccccc3)cc2)cc1)N1CCOCC1 | -6% | 12% | -12% | 7% | ? | 0.5µM*
COC(=O)[C@@]1(Cc2ccc(F)cc2)[C@H]2c3cc(C(=O)N(C)C)n(Cc4cc(C)n(C)n4)c3C[C@H]2CN1C(=O)c1ccccc1 | -1% | . | ? | ? | 5% | 31%
COc1ccc(NC2=NC(=S)N(c3cccc(C)c3)C23CCCCC3)cc1 | ? | ? | ? | ? | 0% | 2µM*
O=C(N/N=C/c1ccc(N2CCOCC2)o1)c1ccccc1[N+](=O)[O-] | ? | 7% | ? | 0% | -24% | 13µM*
COC(=O)CSc1nc(COc2ccccc2)nc2ccccc12 | 16% | 9% | -10% | 13% | ? | 10%
CCN1CCCC2(Cc3ccccc3CN(C(C)=O)C2)C1 (configuration not stated) | . | . | . | . | 9%[12.5 µM] | .
N#Cc1ccc(NCCNC(=O)C2CCCCC2)nc1 | . | . | . | . | 4% | .
O=C(NCCc1c[nH]c2ccccc12)C(=O)NCC1OCCN1S(=O)(=O)c1ccc(Cl)cc1 (configuration not stated) | ? | 13µM* | 21µM* | ? | 16% | ?
CC(C)NC(=O)CNC(=O)c1cc(-c2ccc(F)cc2)nc2ccccc12 | . | . | . | . | -5% | .
O=C(Nc1ccc(N2CCCC2)c(Cl)c1)c1ccc2c(c1)OCCO2 | . | . | 21µM* | ? | -8% | .
CNC12CC3CC(CC(S)(C3)C1)C2 | . | . | . | . | 1% | .
O=C1NCCCCCCN(Cc2ccncc2)[C@@H]2CN(C(=O)Nc3ccc4c(c3)OCCO4)CC[C@H]12 | . | . | . | . | 3% | .
O=C(c1cccc(F)c1)N1CCC2(CC1)CCN(c1ncccn1)CC2 | -4% | . | 18µM* | ? | -8%[57.4 µM] | 19%
CC(=C\C(=O)O)/C(=C/c1ccc(C)o1)C(=O)O | -26% | -5% | 21µM* | 15µM* | -19% | 41%
SMILES | VP16 counter | ELG1 DNA repair | TDP1 cell noCPT | TDP1 cell CPT | 12-LOX inh | RORgamma inh
O=C(c1ccc(F)cc1)N1CC[C@H]2COC(=O)N2c2cc(F)ccc2C1 | . | . | . | . | 20%[176 µM] | .
O=C(Nc1cnn(Cc2ccc(Cl)cc2Cl)c1)c1noc2c1CCc1ccccc1-2 | . | . | ? | 16µM* | -6% | .
O=C(CCC(=O)Nc1ccc(F)cc1)N/N=C/c1cc([N+](=O)[O-])ccc1O | -11% | ? | ? | 0% | -30% | 10µM*
CCOC(=O)c1c(C)[nH]c(C(=O)OCC(=O)N(CC(C)C)c2c(N)n(Cc3ccccc3)c(=O)[nH]c2=O)c1C | . | ? | ? | ? | -27% | .
O=C(NCC(=O)N(Cc1ccco1)C1(C(=O)NC2CCCCC2)CCCCC1)c1ccccc1 | . | . | . | . | 20% | .
O=C(CSc1nc2cc(Cl)ccc2s1)NC1CCCCC1 | . | . | . | . | -29% | .
COc1cc([N+](=O)[O-])cc2cc(C(=O)NC3CCCCCC3)c(=O)oc12 | . | . | . | . | 14% | .
Cc1cc(Cl)ccc1OCC(=O)OCC(=O)Nc1ccccc1 | . | . | . | . | -7% | .
C#CCNC(=O)C[C@@H]1C[C@@]2(C(=O)OC)CCCCC=C2N(CCC2=CCCCC2)C1=O | . | . | 18µM* | ? | 0% | .
O=C(/C=C\c1ccc(-c2cccc([N+](=O)[O-])c2)o1)N1CCOCC1 | 5% | -2% | 23µM* | ? | -11% | 30%
COc1ccc(CNC(=O)c2cc(-c3cc(C)ccc3O)n[nH]2)cc1 | 0% | 0% | ? | ? | 16% | -5%
N#CC1CCN(Cc2ccccc2OCC(O)CN2CCCCC2)CC1 (configuration not stated) | . | . | . | . | 73% | .
Cc1ccc(S(=O)(=O)NNC(=S)Nc2c(Cl)cccc2Cl)cc1 | ? | -22% | -21% | -1% | 0% | 10µM*
Clc1ccc2c(ccc[n+]2CCC2CCCCC2)c1 | . | . | 8.9µM* | 10µM* | . | .
CC1CCCC(n2c(=S)[nH]c3ccccc3c2=O)C1C (configuration not stated) | 0.63µM* | -4% | ? | ? | -9% | 0.28µM*
Cc1ccc(-c2nc(-c3ccncc3)no2)cc1C | ? | ? | -25% | -16% | -19% | 8.9µM*
Cc1oc(-c2ccccc2)nc1COc1cc(Cl)ccc1Cl | . | . | . | . | -7% | .
CCOC(=O)c1sc(N)c(C(=O)Nc2ccccc2OC)c1C | -7% | -20% | 2.9µM* | 2.9µM* | ? | -29%
COc1cc(NC(=O)CSc2nc3nc(C)c(Cc4ccc(C)cc4)c(C)n3n2)cc(OC)c1 | . | . | 8.2µM* | ? | ? | .
